Values without a mark were called inactive. Records with an inconclusive call do not appear. Where a call stands in place of a potency, no number is given. Activity calls are given as the source filed them. Calls come from the whole dose curve; as a rule, active = well fitted curve in the direction sought with a large enough effect; inconclusive = small, poorly fitted or top-dose-only effect, or another doubt; inactive = no such curve, though single readings can be large; an effect the other way counts as inactive or inconclusive.
How the values were obtained:
[1] = Cellular Toxicity (caspase-3) Mesangial (AID 660); details: mesangial cells, normalized: DMSO 0%, 100 µM tamoxifen 100%; at 91.7 µM (top of the series);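 note: combined caspase 3 and 7 activity read by Caspase-Glo luminescence; cells exposed to compound for 16 h before the caspase read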
In short: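 Seed cells derived from normal human renal glomeruli, incubate 5 h, add compounds across concentrations and incubate 16 h at 37 °C. Caspase 3/7 activation is then quantified by luciferase light, with AC50 derived by Hill modeling.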

[2] = Cellular Toxicity (caspase-3) SK-N-SH (AID 661)
In short: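 Cells were seeded and incubated 5 hr at 37 °C, dosed with compound over a concentration range for 16 hr, then given Caspase-Glo 3/7 reagent for 1 hr at room temperature before luminescence reading.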

[3] = Cellular Toxicity (caspase-3) H-4-II-E (AID 663); details: H-4-II-E rat hepatoma, scaled: DMSO 0%, 100 µM tamoxifen 100%; at 92.2 µM (top of the series);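 note: cells exposed to compound for 16 hr before readout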
In short: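 Caspase 3/7 activation measured in H-4-II-E cells in complete culture medium after 16 hr treatment at 37 °C, using luciferase-coupled substrate readout; AC50 values come from Hill-equation fits of normalized concentration-response data.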

[4] = Cellular Toxicity (caspase-3) N2a (AID 665);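 note: compound exposure lasted 16 h at 37 °C before readout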
In short: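 Caspase-3/7 activation, measured as increased luminescence from aminoluciferin release, is quantified in mouse N2a cells exposed to compounds for 16 h. Values are normalized to DMSO and 10 uM staurosporine, with AC50 derived by Hill modelling.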

[5] = Cellular Toxicity (caspase-3) NIH 3T3 (AID 666)
In short: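 Cells were plated at 1000 per well and incubated 5 hr at 37°C, then compound was added for 16 hr. Caspase-Glo 3/7 reagent followed for 20 min at room temperature before luminescence was read.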

[6] = Cellular Toxicity (caspase-3) Renal Proximal Tubule (AID 667); details: Potency: caspase-3 activation;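 note: cells exposed to compound for 16 hours at 37 °C before detection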
In short: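 Caspase-Glo 3/7 read-out, rat primary kidney proximal tubule cells. Compound exposure 16 h, 37 °C; detection after 1 h at RT. Activity scaled to DMSO and 10 uM staurosporine.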

[7] = biological target: Cytochrome P450 3A4 (Homo sapiens) (UniProt P08684); assay: qHTS Assay for Inhibitors and Substrates of Cytochrome P450 3A4 (AID 884); note: nearly all actives have a fitted effect of over 50% in size; note: potency is the fitted concentration of half-maximal effect
In short: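 Luminescent readout of luciferin produced by CYP3A4 (20 nM) dealkylation of Luciferin-PPXE, 25 uM (its KM). NADPH-driven reaction ran 60 min at RT after 10 min compound preincubation; data scaled to 57 uM ketoconazole as 100% inhibition.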

[8] = Cell Viability - LYMP2-001 (AID 921);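 note: cells exposed to compound for 24 h at 37 °C; nearly all actives have a fitted effect of over 70% in size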; note: potency is the fitted concentration of half-maximal effect
In short: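 A lymphoblastoid cell line of human origin was treated with library compounds across a concentration series for 24 hours, and viable cell number was estimated from ATP-driven luciferase light output. Hill modeling gave AC50.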

[9] = MultiTox-Fluor Cytotoxicity Assay - LYMP1-001 - Dead Cells (AID 946)
In short: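 Seed 2500 LYMP1-001 cells/well, incubate 5 hr at 37 C; add compound, 16 hr at 37 C; add MultiTox-Fluor reagent, 60 min RT; read dead-cell fluorescence Ex/Em=485/520. Normalize to DMSO and 15 uM tetraoctylammonium bromide.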

[10] = MultiTox-Fluor Cytotoxicity Assay - LYMP1-001 - Live Cells (AID 947)
[11] = Cell Viability - LYMP1-002 - Assay at 16 hr (AID 948)
In short: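 In this qHTS, lymphoblastoid LYMP1-002 cells (human) receive compounds for 16 hr at 37 C. Viability is taken from CellTiter-Glo ATP luminescence, and AC50 derives from standard Hill fits.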

[12] = MultiTox-Fluor Cytotoxicity Assay - LYMP1-002 - Live Cells (AID 955)
In short: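 Cells were seeded at 2500 per well and incubated 5 hr. Compounds were then added for 16 hr at 37 C, followed by MultiTox-Fluor reagent for 60 min at room temperature and fluorescence reading of viable-cell protease signal.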

[13] = MultiTox-Fluor Cytotoxicity Assay - LYMP1-003 - Dead Cells (AID 961); note: nearly all actives have a fitted effect of over 70% in size
In short: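 LYMP1-003 lymphoblastoid, 2500 cells/well, 5 hr settle then 16 hr cpd at 37 C; MultiTox-Fluor reagent 60 min RT; Ex/Em 485/520 dead-cell signal; norm. DMSO = 0%, 15 uM tetraoctylammonium bromide = 100%; Hill AC50.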

[14] = MultiTox-Fluor Cytotoxicity Assay - LYMP1-003 - Live Cells (AID 962);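 note: cells exposed to compound for 16 hours at 37 °C; cytotoxic hits lower the live-cell protease signal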
In short: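 Acute cytotoxicity is scored as a drop in live-cell protease activity in human lymphoblastoid LYMP1-003 cells after 16 hr compound exposure at 37 C. AC50 values come from Hill-equation modelling of concentration-response data.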

[15] = Cell Viability - LYMP1-003 - Assay at 24 hr (AID 963)
In short: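 Cytotoxicity is scored as a concentration-dependent fall in ATP-linked luciferase signal in human lymphoblastoid LYMP1-003 cells treated 24 hr at 37 C in complete culture medium.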

[16] = Cell Viability - LYMP1-003 - Assay at 40 hr (AID 964); note: nearly all actives have a fitted effect of over 60% in size
In short: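 Luminescent ATP signal (CellTiter-Glo) served as the viability read-out after 40 hr compound treatment of human lymphoblastoid LYMP1-003 cells at 37 C. Decreases in ATP were fitted with the Hill equation to give AC50.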

[17] = Cell Viability - LYMP2-003 (AID 965);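 note: cells exposed to compounds for 24 h before reading; nearly all actives have a fitted effect of over 50% in size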
In short: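 qHTS, human lymphoblastoid line, 2500 cells/well, complete medium. 24 h drug, 37 C. ATP-based luminescent readout; Hill-fit AC50.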

[18] = MultiTox-Fluor Cytotoxicity Assay - LYMP1-002 - Dead Cells (AID 960); note: nearly all actives have a fitted effect of over 60% in size
In short: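 Cells were plated, rested 5 hr, then treated with compound dilution series for 16 hr at 37 C. After adding substrate reagent and 60 min at room temperature, dead-cell protease fluorescence gave concentration-response curves fitted by the Hill equation.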

[19] = Cellular Toxicity (caspase-3) Hek293 (AID 664); details: HEK293 caspase-3 activation, DMSO = 0%, 100 µM tamoxifen = 100%; at 92.2 µM (top of the series);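 note: cells exposed to compound for 16 h at 37 °C before readout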
In short: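 qHTS, HEK293 (human embryonic kidney), 16 h cpd exposure in complete medium. Caspase-3/7 activation = luminescence increase; normalized to DMSO/100 uM tamoxifen; Hill-fit AC50.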

[20] = biological target: Cytochrome P450 3A4 (Homo sapiens) (UniProt P08684); assay: qHTS Assay for Activators of Cytochrome P450 3A4 (AID 885); note: nearly all actives have a fitted effect of over 65% in size
In short: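 Activators are scored by enhanced luminescence from CYP3A4 conversion of luciferin-PPXE (25uM, equal to KM) to luciferin, after 60 min at RT with an NADPH-regenerating system.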

Sequence of Cytochrome P450 3A4 (Homo sapiens) (P08684 whole entry, looked up): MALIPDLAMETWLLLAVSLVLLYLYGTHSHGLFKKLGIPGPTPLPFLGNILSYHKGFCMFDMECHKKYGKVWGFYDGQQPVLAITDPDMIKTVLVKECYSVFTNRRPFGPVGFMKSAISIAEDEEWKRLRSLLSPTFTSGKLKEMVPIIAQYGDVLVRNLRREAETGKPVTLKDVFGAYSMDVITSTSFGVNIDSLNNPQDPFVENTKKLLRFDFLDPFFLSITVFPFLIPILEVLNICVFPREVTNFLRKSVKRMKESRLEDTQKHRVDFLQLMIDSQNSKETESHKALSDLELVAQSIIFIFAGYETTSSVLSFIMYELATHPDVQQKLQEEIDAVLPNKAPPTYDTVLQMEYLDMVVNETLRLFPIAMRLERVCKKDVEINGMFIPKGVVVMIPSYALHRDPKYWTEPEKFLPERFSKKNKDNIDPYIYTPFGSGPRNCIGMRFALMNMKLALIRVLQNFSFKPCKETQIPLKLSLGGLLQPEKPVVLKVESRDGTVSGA

SMILES	caspase-3 activation [1] [%]	outcome [2]	caspase-3 activation [3] [%]	outcome [4]	outcome [5]	Potency [6]	Potency [7]	Potency [8]	outcome [9]	outcome [10]	outcome [11]	outcome [12]	Potency [13]	Potency [14]	Potency [15]	Potency [16]	Potency [17]	outcome [18]	caspase-3 activation [19]	outcome [20]
CC(C)C(C)C	0.762	inactive	-0.199	inactive	inactive	inactive	inactive	inactive	inactive	inactive	inactive	inactive	inactive	inactive	inactive	inactive	inactive	–	–	–
Cc1ccc(C(C)(C)C)cc1	-0.798	inactive	0.123	–	inactive	inactive	inactive	inactive	inactive	–	inactive	inactive	inactive	inactive	inactive	inactive	inactive	inactive	–	–
O=C(O)c1ccccc1Cl	-0.834	inactive	0.73	–	inactive	inactive	inactive	inactive	inactive	–	inactive	inactive	inactive	inactive	inactive	inactive	inactive	inactive	-0.14%	–
CCCCC(CC)COCC1CO1 (stereo unspecified)	-0.684	inactive	-0.156	inactive	inactive	inactive	inactive	inactive	inactive	–	inactive	inactive	inactive	inactive	inactive	inactive	inactive	–	–	–
Nc1cc(Cl)c([N+](=O)[O-])cc1O	-0.0539	inactive	1.74	inactive	inactive	inactive	–	inactive	inactive	inactive	inactive	inactive	inactive	inactive	inactive	inactive	inactive	inactive	–	inactive
CC(=O)OC(C)=O	0.184	inactive	-0.382	inactive	inactive	inactive	inactive	inactive	inactive	–	inactive	inactive	inactive	inactive	inactive	inactive	inactive	inactive	–	–
c1ccc(Nc2ccccc2)cc1	-0.717	inactive	0.361	inactive	inactive	inactive	inactive	inactive	inactive	inactive	inactive	inactive	inactive	inactive	inactive	inactive	inactive	inactive	–	–
CC(C)Cc1nccs1	1.49	inactive	0.155	inactive	inactive	inactive	inactive	inactive	inactive	inactive	inactive	inactive	–	inactive	inactive	inactive	inactive	inactive	–	–
C=CCCC	-0.34	inactive	1.14	–	inactive	inactive	inactive	inactive	inactive	inactive	inactive	inactive	–	inactive	inactive	inactive	inactive	–	-1.75%	–
Nc1ccc([N+](=O)[O-])c(N)c1	-0.0443	inactive	-0.185	inactive	inactive	inactive	inactive	inactive	inactive	inactive	inactive	inactive	inactive	inactive	inactive	inactive	inactive	–	–	–
Cc1ccc2c(c1[N+](=O)[O-])C(=O)c1ccccc1C2=O	-0.888	inactive	-1.7	inactive	inactive	inactive	12.6 µM (active)	inactive	inactive	–	inactive	inactive	inactive	inactive	inactive	inactive	inactive	inactive	–	inactive
CCCCCCCCCCCCC1CO1 (stereo unspecified)	-0.00149	inactive	0.543	inactive	inactive	inactive	inactive	inactive	inactive	inactive	inactive	inactive	inactive	inactive	inactive	inactive	inactive	–	–	–
CCCCC/C=C/C=C/C=O	0.621	inactive	–	–	inactive	inactive	inactive	50.1 µM (active)	inactive	inactive	inactive	inactive	inactive	inactive	inactive	inactive	–	–	163% (active)	–
Cc1cccc([N+](=O)[O-])c1C(=O)O	-0.481	inactive	–	inactive	inactive	inactive	inactive	inactive	inactive	inactive	inactive	inactive	inactive	inactive	inactive	inactive	inactive	inactive	2.11%	–
NC(=O)CCCCC(N)=O	-0.354	inactive	–	inactive	inactive	inactive	inactive	inactive	inactive	–	inactive	inactive	inactive	inactive	inactive	inactive	inactive	inactive	-0.72%	–
COc1ccc(OC)cc1	0.503	inactive	–	inactive	inactive	inactive	inactive	inactive	inactive	inactive	inactive	inactive	–	inactive	inactive	inactive	inactive	inactive	0.282%	–

Source: PubChem BioAssay (NCATS)
